About 83,000 compounds went through this panel and 20% of them were active in at least one assay; those are over-represented in the sample as a whole.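 Assay: single dose, 48 h. Readout: percent growth (0 = no net growth; negative = cell death). Active: <10.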 Values without a mark were called inactive. Calls of active or inactive are those of the source.
Legend:
Test in all cases: NCI-60 one-dose screen, 48 h (100 = growth as untreated, 0 = no growth, -100 = all killed)
Details in all cases: 10 µM unless noted
[1] = tested on: HCT-15 colon
[2] = tested on: HT29 colon
[3] = tested on: SNB-19 CNS
[4] = tested on: U251 CNS
[5] = tested on: PC-3 prostate
[6] = tested on: SK-MEL-5 melanoma
[7] = tested on: UACC-62 melanoma
[8] = tested on: LOX IMVI melanoma
[9] = tested on: SK-MEL-28 melanoma
[10] = tested on: SK-MEL-2 melanoma
[11] = tested on: SN12C renal
[12] = tested on: UO-31 renal
[13] = tested on: ACHN renal
[14] = tested on: CAKI-1 renal
[15] = tested on: A498 renal
[16] = tested on: CCRF-CEM leukemia
[17] = tested on: MOLT-4 leukemia
[18] = tested on: EKVX NSCLC
[19] = tested on: TK-10 renal
[20] = tested on: SNB-75 CNS

Structure (SMILES) | growth [1] | growth [2] | growth [3] | growth [4] | growth [5] | growth [6] | growth [7] | growth [8] | growth [9] | growth [10] | growth [11] | growth [12] | growth [13] | growth [14] | growth [15] | growth [16] | growth [17] | growth [18] | growth [19] | growth [20]
CNC1=C(Br)C(=O)c2c(C(=O)OC)c(C)nc(C)c2C1=O | 36.8% | 19.8% | 82.9% | 71.1% | 48.9% | -90.9% (active) | 1.42% (active) | 35.3% | 91.3% | 52.1% | 45.4% | 77.4% | 72% | 68.2% | 93.1% | 77.3% | 79.8% | – | – | –
O=C(OCC(O)C(=O)NC12CC3CC(CC(C3)C1)C2)c1cccc(Br)c1 (stereo not given) | 95.2% | 93.5% | 98.2% | 97.5% | 90.1% | 103% | 92.9% | 95.2% | 103% | 103% | 102% | 84.9% | 101% | 96.2% | 94.4% | 81.9% | 87% | 96.4% | 109% | –
N#C/C(=C\c1cccc2cnccc12)N1N=NC2C=CC=CC21 (stereo not given) | 13.5% | 12.7% | 66% | 70.6% | 47.9% | 46.4% | 37.1% | 11.7% | 43.8% | 61.3% | 30.7% | 27.2% | 19.2% | 27% | 38.5% | 10.2% | 31.7% | 40.4% | 55.6% | –
Nc1ccc(N)c2c1C(=O)c1cccc([N+](=O)[O-])c1C2=O | 27.7% | 44.7% | 26.2% | 33.7% | 49.3% | 23.8% | 5.05% (active) | 22.4% | 102% | 53.7% | 25.9% | 33.4% | 15.9% | 5.03% (active) | – | 48.3% | 46.5% | 38.2% | 45.3% | –
O=C(CSc1nnc(-c2ccc(Cl)c(Cl)c2)n1-c1ccccc1)Nc1ccc(C(=O)/C=C/c2ccc(Cl)cc2)cc1 | 92.3% | 85.9% | 94.1% | 84% | – | 93.1% | 76.7% | 97.5% | 104% | 78.6% | 89.4% | 66.2% | 98% | 74.2% | 82.5% | 83.7% | 80.5% | 88.3% | 93.3% | –
O=c1c(/C=C/c2c(O)ccc3ccccc23)nnc2sc(-c3cccc([N+](=O)[O-])c3)nn12 | 29.1% | 88.8% | 50% | 0.449% (active) | 52.7% | 65.2% | 32.5% | 33.7% | 54.1% | 79.2% | – | 20.1% | 31.7% | 24.9% | 50.5% | 18.6% | 25.9% | 54.4% | 83.1% | –
Cc1ccc(-c2nn(CC(=O)N3CCOCC3)c(N)c2C#N)cc1 | 105% | 112% | 97.4% | 99.4% | 100% | 102% | 93.1% | 100% | 102% | 103% | 102% | 84.7% | 101% | 87.3% | 91.3% | 101% | 103% | – | 105% | –
C=CC(=O)Nc1ccc2ncnc(Nc3cccc(NS(=O)(=O)CCC)c3Cl)c2c1 | 67.9% | 7.98% (active) | 49% | 52.5% | – | 52.4% | 6.45% (active) | 40.7% | 15% | 51.9% | 22.9% | 19.2% | 29.3% | 22.6% | -14.3% (active) | 50.2% | 67.3% | – | 11.3% | 8.28% (active)
CC(C)=CC(=O)C1C(=O)c2ccccc2C1=O | 95% | 111% | 94.7% | 95.1% | 100% | 99.2% | 94.3% | 96.8% | 108% | 102% | 95.1% | 92.3% | 97.1% | 81% | 87.6% | 98.1% | 103% | 99.4% | 108% | –
COc1ccc(-c2cc(-c3ccc(Cl)cc3)c(C#N)c(=O)n2CCCCC(=O)NO)cc1 | 20.9% | 83.9% | 78% | 69.7% | 70.6% | 39.1% | 87.1% | -14.3% (active) | 79.3% | 88% | 68.7% | -16.4% (active) | 34.6% | -13.2% (active) | 95.4% | 63.9% | 80.6% | 71.9% | 70.4% | –
CSc1nc(N)c2c(n1)NC(c1ccccc1)C1CCc3ccccc3C1=N2 (stereo not given) | 46.8% | 42.7% | 79% | 68.2% | 11.9% | 51% | 42.6% | 43.3% | 81.5% | 30.1% | 65.7% | 43% | 72.3% | 48.2% | 42.7% | 20% | 27.9% | 40.9% | 112% | –
Nc1ncc(-c2ccc3ncnc(N4CCc5cc(F)c(Cl)cc54)c3c2)cc1C=O | 26.5% | 16.4% | 37% | 48.5% | – | 2.88% (active) | -17.2% (active) | 19.2% | 10.2% | 8.65% (active) | 12.9% | 0.272% (active) | 7.1% (active) | -0.981% (active) | -62.8% (active) | – | 2.46% (active) | – | -6.72% (active) | -38.3% (active)
COC(=O)CNC(=O)c1ccc(NC(=O)c2[nH]c(C)c(Cl)c2Cl)c(O[C@H]2CCNC2)c1 | 107% | 108% | 102% | 101% | 96.8% | 101% | 98.7% | 94.4% | 115% | 108% | 97.5% | 84.8% | 106% | 94.9% | 89.9% | 91.9% | 93.5% | 102% | 104% | –
COc1nc2ccccc2cc1/C=C1/C=C(c2ccccc2)NC1=O | 30.3% | 10% | 43.4% | 31% | 55.1% | 39.4% | 32.1% | 38.8% | 58.9% | 19% | 40.6% | 41.2% | 40.9% | 31.9% | 35.9% | 41.1% | 21.5% | 52.5% | 87.5% | –
CCOC(=O)c1ccc2c(c1)c1c(C)c3cnccc3c(C)c1n2C | -64.9% (active) | -44.6% (active) | -15% (active) | -45.1% (active) | -21.7% (active) | -99% (active) | -77.3% (active) | -62.2% (active) | -97.7% (active) | -89% (active) | -58.2% (active) | -53.6% (active) | -95% (active) | -25% (active) | -78.7% (active) | -2.56% (active) | 2.2% (active) | -13.4% (active) | -65.3% (active) | –
Cc1cc(=O)oc2cc(Oc3nc(-c4ccccc4)cn4c(-c5ccccc5)cnc34)ccc12 | 68.6% | 53.2% | 64.4% | 67.3% | 39.2% | 38.3% | 81.4% | 56.4% | 67.6% | 51.9% | 67.6% | 40.8% | 48.6% | 85.2% | 9.88% (active) | 77.6% | 58.5% | 66.8% | 80.5% | –

— PubChem BioAssay (NCI)
